# Data reported in PMC7862700, “An all-to-all approach to the identification of sequence-specific readers for epigenetic DNA modifications on cytosine”.
# Columns and labels:
# Experiment in all cases: DAPPL (digital affinity profiling via proximity ligation, sequencing); 10 mM Tris-HCl pH 7.5, 50 mM NaCl, 1 mM DTT, 4% glycerol, room temperature, 30 min; GST-TFs on glutathione beads, 16-mer random dsDNA library, 0.1% formaldehyde crosslink after washing; high values mean tight binding
# FLI1 = target: T1, FLI1 (Homo sapiens, UniProt Q01543 1-452); details: protein: recombinant; tags: N-terminal GST; dsDNA, one strand shown
# T1 sequence: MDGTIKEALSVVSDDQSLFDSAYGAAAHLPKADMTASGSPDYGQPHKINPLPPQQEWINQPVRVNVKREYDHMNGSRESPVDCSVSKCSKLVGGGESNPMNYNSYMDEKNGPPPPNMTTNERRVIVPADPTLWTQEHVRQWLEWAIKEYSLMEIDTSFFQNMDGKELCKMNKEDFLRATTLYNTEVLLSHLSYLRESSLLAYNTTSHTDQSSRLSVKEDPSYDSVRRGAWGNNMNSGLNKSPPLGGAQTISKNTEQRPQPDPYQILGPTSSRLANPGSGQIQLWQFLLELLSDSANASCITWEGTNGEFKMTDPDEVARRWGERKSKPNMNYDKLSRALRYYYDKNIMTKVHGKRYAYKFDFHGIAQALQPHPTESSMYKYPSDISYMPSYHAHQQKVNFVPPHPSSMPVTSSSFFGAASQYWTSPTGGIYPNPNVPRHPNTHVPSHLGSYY
# Outline: (§1)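 Beads coated with glutathione captured GST-fused human transcription factors that had been expressed in yeast, and the factors were then given DNA barcodes and pooled with a tag-only sample. The pools were incubated with 200 nmole of a random double-stranded 16-mer DNA library in Tris/NaCl/DTT/glycerol buffer for 30 min at room temperature, washed, crosslinked with 0.1% formaldehyde and proximity-ligated with BsaI/T4 ligase at 37 °C for 1 h. PCR amplification and Illumina NextSeq500 sequencing came last. Binding signal is each hexamer's read frequency for a factor divided by its frequency for the tag-only sample.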
# ELK1 = target: T2, ELK1 (Homo sapiens, UniProt P19419 1-428); details: protein: recombinant; tags: N-terminal GST; dsDNA, one strand shown
# T2 sequence: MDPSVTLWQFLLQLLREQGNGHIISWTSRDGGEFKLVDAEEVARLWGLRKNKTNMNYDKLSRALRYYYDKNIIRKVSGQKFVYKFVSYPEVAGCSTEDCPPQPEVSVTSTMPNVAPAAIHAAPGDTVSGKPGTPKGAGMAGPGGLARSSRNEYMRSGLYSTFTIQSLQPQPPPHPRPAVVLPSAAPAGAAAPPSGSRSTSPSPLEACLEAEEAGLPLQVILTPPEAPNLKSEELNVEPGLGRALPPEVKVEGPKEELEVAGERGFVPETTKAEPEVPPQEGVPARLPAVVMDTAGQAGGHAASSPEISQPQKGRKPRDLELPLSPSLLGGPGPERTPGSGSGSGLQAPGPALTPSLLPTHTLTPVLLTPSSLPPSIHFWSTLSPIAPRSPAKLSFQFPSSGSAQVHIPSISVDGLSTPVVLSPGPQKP
# Outline: as §1
# GABPA = target: T3, GABPA (Homo sapiens, UniProt Q06546 1-454); details: protein: recombinant; tags: N-terminal GST; dsDNA, one strand shown
# T3 sequence: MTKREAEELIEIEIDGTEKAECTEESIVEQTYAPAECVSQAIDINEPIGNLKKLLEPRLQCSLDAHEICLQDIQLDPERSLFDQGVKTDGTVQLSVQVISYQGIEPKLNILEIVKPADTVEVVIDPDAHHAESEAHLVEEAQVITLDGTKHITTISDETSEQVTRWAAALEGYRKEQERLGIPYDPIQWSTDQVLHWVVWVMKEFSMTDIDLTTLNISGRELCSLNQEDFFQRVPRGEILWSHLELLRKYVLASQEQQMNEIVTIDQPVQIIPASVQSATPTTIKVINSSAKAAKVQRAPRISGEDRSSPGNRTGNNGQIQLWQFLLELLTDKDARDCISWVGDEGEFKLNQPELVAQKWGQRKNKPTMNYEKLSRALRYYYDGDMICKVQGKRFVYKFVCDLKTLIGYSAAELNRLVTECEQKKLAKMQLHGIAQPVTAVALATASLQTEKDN
# Outline: as §1
# ERG = target: T4, ERG (Homo sapiens, UniProt P11308 1-479); details: protein: recombinant; tags: N-terminal GST; dsDNA, one strand shown
# T4 sequence: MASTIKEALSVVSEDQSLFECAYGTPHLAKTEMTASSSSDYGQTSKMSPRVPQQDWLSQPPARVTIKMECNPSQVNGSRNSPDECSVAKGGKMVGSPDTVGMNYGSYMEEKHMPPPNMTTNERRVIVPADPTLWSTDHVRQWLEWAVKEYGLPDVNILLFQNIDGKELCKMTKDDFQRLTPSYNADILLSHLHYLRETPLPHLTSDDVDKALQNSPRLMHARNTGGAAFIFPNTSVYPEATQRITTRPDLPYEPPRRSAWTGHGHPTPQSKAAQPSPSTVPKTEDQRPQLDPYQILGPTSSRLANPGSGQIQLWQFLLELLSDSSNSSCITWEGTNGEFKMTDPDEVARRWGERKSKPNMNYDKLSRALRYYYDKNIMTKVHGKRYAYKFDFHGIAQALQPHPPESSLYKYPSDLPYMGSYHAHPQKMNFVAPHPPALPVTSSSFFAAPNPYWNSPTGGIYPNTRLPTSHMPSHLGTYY
# Outline: as §1
# ELF1 = ELF1 (Homo sapiens, UniProt P32519 1-619); details: protein: recombinant; tags: N-terminal GST; dsDNA, one strand shown
# Sequence of ELF1 (P32519 whole entry): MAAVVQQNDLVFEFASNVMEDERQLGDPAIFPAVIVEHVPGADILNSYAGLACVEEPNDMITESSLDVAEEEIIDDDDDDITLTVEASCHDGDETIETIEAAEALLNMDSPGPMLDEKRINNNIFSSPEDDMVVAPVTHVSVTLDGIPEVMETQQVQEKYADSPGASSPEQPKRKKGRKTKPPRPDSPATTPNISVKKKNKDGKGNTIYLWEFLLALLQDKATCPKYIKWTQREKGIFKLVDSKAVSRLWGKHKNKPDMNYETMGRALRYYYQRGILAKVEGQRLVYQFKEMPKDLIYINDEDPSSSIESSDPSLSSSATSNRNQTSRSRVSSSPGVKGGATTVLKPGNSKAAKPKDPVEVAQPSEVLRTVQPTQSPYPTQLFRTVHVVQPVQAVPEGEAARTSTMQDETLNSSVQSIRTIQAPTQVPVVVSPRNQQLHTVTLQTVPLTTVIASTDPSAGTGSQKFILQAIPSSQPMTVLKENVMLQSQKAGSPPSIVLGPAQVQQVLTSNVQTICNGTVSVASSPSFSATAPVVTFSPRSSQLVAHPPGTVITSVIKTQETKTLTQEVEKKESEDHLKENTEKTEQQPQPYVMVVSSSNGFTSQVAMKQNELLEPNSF
# Outline: as §1
# EHF = target: T5, EHF (Homo sapiens, UniProt Q9NZC4 1-300); details: protein: recombinant; tags: N-terminal GST; dsDNA, one strand shown
# T5 sequence: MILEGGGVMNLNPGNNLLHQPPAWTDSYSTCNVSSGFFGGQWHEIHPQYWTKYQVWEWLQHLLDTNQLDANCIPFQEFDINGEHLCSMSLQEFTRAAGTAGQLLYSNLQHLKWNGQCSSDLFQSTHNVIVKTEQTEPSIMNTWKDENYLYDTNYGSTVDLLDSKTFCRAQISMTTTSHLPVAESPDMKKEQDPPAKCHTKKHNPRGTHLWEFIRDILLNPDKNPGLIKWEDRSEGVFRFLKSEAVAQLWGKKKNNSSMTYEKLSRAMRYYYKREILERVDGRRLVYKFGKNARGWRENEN
# Outline: as §1
# SPI1 = SPI1 (Homo sapiens, UniProt P17947 1-270); details: protein: recombinant; tags: N-terminal GST; dsDNA, one strand shown
# Outline: as §1
# SPIB = SPIB (Homo sapiens, UniProt Q01892 1-262); details: protein: recombinant; tags: N-terminal GST; dsDNA, one strand shown
# Sequence of SPIB (Q01892 whole entry): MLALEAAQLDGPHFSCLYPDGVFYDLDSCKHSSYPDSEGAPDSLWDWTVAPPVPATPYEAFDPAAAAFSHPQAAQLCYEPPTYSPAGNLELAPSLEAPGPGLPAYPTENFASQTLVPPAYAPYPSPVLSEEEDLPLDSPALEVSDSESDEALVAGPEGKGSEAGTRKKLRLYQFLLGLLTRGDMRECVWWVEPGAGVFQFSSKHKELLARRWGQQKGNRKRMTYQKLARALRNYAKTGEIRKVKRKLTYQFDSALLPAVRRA
# Outline: as §1
# ELK3 = target: T6, ELK3 (Homo sapiens, UniProt P41970 1-407); details: protein: recombinant; tags: N-terminal GST; dsDNA, one strand shown
# T6 sequence: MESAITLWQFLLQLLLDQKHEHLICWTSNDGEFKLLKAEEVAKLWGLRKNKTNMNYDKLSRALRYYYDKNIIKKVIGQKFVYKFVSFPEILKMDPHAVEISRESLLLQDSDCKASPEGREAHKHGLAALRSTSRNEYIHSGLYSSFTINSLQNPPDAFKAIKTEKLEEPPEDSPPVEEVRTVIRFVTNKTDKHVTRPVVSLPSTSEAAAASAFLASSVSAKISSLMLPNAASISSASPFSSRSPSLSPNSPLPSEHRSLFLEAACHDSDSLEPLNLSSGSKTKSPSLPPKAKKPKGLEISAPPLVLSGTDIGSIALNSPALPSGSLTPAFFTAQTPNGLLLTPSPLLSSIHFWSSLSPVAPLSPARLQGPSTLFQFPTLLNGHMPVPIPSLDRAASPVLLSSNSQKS
# Outline: as §1
# FEV = target: T7, FEV (Homo sapiens, UniProt Q99581 1-238); details: protein: recombinant; tags: N-terminal GST; dsDNA, one strand shown
# T7 sequence: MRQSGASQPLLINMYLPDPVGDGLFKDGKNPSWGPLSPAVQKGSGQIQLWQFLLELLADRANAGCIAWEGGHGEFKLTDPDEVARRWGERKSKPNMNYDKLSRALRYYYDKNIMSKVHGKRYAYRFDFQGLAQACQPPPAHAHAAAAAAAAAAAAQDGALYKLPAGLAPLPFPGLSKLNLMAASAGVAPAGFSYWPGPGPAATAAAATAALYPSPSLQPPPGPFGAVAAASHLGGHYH
# Outline: as §1
# ETV5 = ETV5 (Homo sapiens, UniProt P41161 1-510); details: protein: recombinant; tags: N-terminal GST; dsDNA, one strand shown
# Sequence of ETV5 (P41161 whole entry): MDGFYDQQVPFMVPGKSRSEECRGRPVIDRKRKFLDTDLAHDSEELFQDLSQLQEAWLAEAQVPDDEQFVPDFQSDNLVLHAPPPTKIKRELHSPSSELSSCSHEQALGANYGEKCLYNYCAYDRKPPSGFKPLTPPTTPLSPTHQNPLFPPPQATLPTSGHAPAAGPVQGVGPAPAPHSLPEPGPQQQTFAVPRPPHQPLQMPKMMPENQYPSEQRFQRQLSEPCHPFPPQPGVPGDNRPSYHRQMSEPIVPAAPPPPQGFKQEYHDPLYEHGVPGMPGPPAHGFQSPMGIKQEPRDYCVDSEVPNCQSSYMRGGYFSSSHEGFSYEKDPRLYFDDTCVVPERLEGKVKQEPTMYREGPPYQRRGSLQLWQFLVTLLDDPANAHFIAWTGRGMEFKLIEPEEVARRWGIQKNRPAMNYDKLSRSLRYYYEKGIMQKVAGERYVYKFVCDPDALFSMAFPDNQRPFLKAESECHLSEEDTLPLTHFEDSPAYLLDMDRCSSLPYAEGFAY
# Outline: as §1
# HSF1 = HSF1 (Homo sapiens, UniProt Q00613 1-529); details: protein: recombinant; tags: N-terminal GST; chain copies: 3; dsDNA, one strand shown
# Sequence of HSF1 (Q00613 whole entry): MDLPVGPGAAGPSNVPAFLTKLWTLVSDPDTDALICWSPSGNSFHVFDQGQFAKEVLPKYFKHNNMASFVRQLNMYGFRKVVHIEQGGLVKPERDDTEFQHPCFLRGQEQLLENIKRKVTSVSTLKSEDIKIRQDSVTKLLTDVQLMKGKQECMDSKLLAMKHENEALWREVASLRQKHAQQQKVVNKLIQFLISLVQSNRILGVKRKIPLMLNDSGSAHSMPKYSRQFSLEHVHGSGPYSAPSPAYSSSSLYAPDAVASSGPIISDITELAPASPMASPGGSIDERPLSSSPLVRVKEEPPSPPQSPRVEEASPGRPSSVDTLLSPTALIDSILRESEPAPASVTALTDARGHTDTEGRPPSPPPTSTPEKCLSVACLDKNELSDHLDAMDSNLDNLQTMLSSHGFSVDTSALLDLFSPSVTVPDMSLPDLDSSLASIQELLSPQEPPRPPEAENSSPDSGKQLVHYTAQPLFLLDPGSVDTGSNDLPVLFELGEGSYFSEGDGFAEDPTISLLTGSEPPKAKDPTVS
# Outline: as §1
# SPIC = target: T8, SPIC (Homo sapiens, UniProt Q8N5J4 1-248); details: protein: recombinant; tags: N-terminal GST; dsDNA, one strand shown
# T8 sequence: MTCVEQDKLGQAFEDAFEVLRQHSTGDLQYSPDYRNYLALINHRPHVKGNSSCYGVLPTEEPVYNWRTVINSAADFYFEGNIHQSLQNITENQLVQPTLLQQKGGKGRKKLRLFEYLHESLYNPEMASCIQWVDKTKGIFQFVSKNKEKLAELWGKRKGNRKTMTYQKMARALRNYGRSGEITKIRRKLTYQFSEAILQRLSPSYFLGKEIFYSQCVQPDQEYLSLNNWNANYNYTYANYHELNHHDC
# Outline: as §1
# ELF4 = ELF4 (Homo sapiens, UniProt Q99607 1-663); details: protein: recombinant; tags: N-terminal GST; dsDNA, one strand shown
# Sequence of ELF4 (Q99607 whole entry): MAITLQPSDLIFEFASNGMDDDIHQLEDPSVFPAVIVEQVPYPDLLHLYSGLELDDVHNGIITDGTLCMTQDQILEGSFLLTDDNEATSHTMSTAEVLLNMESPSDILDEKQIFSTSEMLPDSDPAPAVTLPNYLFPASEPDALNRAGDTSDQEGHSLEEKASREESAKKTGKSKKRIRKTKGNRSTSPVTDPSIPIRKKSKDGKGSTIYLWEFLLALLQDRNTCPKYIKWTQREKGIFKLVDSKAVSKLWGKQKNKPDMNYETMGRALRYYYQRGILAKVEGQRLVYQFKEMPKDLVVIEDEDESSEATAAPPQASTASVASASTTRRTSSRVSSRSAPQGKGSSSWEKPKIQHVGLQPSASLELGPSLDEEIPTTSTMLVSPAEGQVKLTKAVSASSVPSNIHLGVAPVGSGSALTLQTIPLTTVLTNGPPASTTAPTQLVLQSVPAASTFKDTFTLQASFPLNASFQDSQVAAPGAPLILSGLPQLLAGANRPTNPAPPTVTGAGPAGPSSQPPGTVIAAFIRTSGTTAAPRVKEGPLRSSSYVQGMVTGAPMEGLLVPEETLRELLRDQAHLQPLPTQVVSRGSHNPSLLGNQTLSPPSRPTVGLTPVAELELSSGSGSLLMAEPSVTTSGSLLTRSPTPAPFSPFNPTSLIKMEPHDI
# Outline: as §1
# ELK4 = target: T9, ELK4 (Homo sapiens, UniProt P28324-2 1-405); details: protein: recombinant; tags: N-terminal GST; dsDNA, one strand shown
# T9 sequence: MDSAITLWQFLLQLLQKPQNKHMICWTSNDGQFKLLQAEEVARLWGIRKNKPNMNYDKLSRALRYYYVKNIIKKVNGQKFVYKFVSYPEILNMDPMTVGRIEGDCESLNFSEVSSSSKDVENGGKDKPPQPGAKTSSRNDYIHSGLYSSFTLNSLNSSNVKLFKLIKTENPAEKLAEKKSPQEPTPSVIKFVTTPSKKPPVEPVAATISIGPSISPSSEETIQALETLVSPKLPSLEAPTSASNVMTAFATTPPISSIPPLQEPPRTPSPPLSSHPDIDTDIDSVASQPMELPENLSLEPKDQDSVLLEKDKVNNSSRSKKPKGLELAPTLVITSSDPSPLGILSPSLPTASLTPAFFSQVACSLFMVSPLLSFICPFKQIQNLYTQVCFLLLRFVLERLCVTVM
# Outline: as §1
# ETV2 = target: T10, ETV2 (Homo sapiens, UniProt O00321 1-342); details: protein: recombinant; tags: N-terminal GST; dsDNA, one strand shown
# T10 sequence: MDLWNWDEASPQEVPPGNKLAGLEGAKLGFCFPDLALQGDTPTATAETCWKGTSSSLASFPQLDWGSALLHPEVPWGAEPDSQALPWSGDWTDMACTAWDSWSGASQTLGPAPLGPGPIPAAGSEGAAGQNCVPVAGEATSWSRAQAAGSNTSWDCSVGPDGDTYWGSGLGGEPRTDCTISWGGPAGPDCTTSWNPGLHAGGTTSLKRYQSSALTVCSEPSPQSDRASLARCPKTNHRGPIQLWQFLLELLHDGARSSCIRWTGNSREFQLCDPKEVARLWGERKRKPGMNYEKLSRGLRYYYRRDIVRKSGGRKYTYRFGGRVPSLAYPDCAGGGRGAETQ
# Outline: as §1
# ELF3 = target: T11, ELF3 (Homo sapiens, UniProt P78545 1-371); details: protein: recombinant; tags: N-terminal GST; dsDNA, one strand shown
# T11 sequence: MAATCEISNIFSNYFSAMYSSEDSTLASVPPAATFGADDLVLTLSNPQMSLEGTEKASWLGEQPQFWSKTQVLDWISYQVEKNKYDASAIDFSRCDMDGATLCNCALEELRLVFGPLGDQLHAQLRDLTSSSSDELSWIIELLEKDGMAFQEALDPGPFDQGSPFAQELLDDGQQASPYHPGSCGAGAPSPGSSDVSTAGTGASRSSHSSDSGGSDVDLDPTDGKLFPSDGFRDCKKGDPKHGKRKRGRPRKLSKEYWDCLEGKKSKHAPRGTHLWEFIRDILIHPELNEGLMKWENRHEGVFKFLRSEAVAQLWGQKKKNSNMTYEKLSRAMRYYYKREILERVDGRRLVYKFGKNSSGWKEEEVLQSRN
# Outline: as §1
# CRX = CRX (Homo sapiens, UniProt O43186 1-299); details: protein: recombinant; tags: N-terminal GST; dsDNA, one strand shown
# Sequence of CRX (O43186 whole entry): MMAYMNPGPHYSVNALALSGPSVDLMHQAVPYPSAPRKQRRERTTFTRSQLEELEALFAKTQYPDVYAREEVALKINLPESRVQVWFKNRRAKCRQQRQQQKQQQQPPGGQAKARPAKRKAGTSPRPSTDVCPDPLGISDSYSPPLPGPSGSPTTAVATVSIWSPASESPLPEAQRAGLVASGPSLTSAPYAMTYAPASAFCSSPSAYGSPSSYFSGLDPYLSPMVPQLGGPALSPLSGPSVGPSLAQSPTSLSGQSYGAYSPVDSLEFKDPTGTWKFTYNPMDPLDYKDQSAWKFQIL
# Outline: as §1
# ETV1 = ETV1 (Homo sapiens, UniProt P50549 1-477); details: protein: recombinant; tags: N-terminal GST; dsDNA, one strand shown
# Sequence of ETV1 (P50549 whole entry): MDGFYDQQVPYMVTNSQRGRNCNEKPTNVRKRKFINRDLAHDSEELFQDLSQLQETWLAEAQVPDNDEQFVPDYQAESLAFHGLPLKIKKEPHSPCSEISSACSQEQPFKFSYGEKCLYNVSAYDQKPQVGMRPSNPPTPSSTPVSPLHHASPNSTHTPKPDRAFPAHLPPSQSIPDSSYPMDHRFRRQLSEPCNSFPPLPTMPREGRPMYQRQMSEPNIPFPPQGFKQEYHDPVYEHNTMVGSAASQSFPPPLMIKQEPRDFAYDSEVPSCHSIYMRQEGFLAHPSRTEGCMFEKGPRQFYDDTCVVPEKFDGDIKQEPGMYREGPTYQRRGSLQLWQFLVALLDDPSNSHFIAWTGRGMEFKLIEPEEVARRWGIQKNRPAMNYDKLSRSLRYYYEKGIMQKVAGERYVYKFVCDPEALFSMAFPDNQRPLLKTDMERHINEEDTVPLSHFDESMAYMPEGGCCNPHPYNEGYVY
# Outline: as §1
sequence,measurement,setting,value
ATATCA,binding signal,FLI1,"1.23 fold enrichment (6-mer frequency, TF over GST control)"
same,binding signal,ELK1,"1.24 fold enrichment (6-mer frequency, TF over GST control)"
same,binding signal,GABPA,"1.22 fold enrichment (6-mer frequency, TF over GST control)"
same,binding signal,ERG,"1.14 fold enrichment (6-mer frequency, TF over GST control)"
same,binding signal,ELF1,"1.2 fold enrichment (6-mer frequency, TF over GST control)"
same,binding signal,EHF,"1.15 fold enrichment (6-mer frequency, TF over GST control)"
same,binding signal,SPI1,"1.13 fold enrichment (6-mer frequency, TF over GST control)"
same,binding signal,SPIB,"1.14 fold enrichment (6-mer frequency, TF over GST control)"
same,binding signal,ELK3,"1.11 fold enrichment (6-mer frequency, TF over GST control)"
same,binding signal,FEV,"1.1 fold enrichment (6-mer frequency, TF over GST control)"
same,binding signal,ETV5,"1.19 fold enrichment (6-mer frequency, TF over GST control)"
same,binding signal,HSF1,"1.04 fold enrichment (6-mer frequency, TF over GST control)"
same,binding signal,SPIC,"1.21 fold enrichment (6-mer frequency, TF over GST control)"
same,binding signal,ELF4,"1.19 fold enrichment (6-mer frequency, TF over GST control)"
same,binding signal,ELK4,"1.16 fold enrichment (6-mer frequency, TF over GST control)"
same,binding signal,ETV2,"1.29 fold enrichment (6-mer frequency, TF over GST control)"
same,binding signal,ELF3,"1.08 fold enrichment (6-mer frequency, TF over GST control)"
same,binding signal,CRX,"1.13 fold enrichment (6-mer frequency, TF over GST control)"
same,binding signal,ETV1,"1.14 fold enrichment (6-mer frequency, TF over GST control)"
